Shown is part of a subset that was picked to be rich in hits.
BoNT-F LC inh: blocks Botulinum neurotoxin F light chain protease; Multiplex microsphere protease cleavage assay, flow cytometry; 360,000 tested, 0.22% active; inhibition, % at 10 µM; in the data active = inhibition above about 35%, passing the limit was not always enough; inconclusive = no clear call, values can overlap the other calls; also: plate controls were buffer without enzyme for full effect and enzyme alone for no effect
Anthrax LF inh2: inhibitors of Bacillus anthracis lethal factor protease | P15917 | multiplex microsphere protease cleavage assay, LF | inhibition, % at 10 µM | 360,000 tested, 0.12% active | AID 588501; also: plate controls were buffer without enzyme for full effect and enzyme alone for no effect
Autofluor counter: compound fluorescence in toxin protease inhibitor counterscreen | AID 624483 | fluorescence intensity (test concentration not listed) | compound autofluorescence counterscreen, microsphere flow cytometry; hits give high values | 360,000 tested, 3.1% active; in the data active = fluorescence intensity above about 16000; inconclusive = no clear call, values can overlap the other calls
BoNT A protease: blocks Botulinum neurotoxin A light chain protease; multiplex microsphere protease substrate cleavage, flow cytometry; inhibition, % at 10 µM; 360,000 tested, 0.17% active; AID 588499; also: plate controls were buffer without enzyme for full effect and enzyme alone for no effect
TcdB inh: inhibitors of Clostridioides difficile toxin B glycohydrolase; P18177; TcdB glycohydrolase enzymatic assay, plate reader; inhibition, % at 9.99 µM; 350,000 tested, 0.24% active; AID 652162; in the data active = inhibition above about 10%
* hit, by the source's call; u = inconclusive; x = no result given. Rule as the data show it, unless noted: active = inhibition above about 30%; inconclusive = no clear call, values can overlap the other calls; inactive = below that.

SMILES	BoNT-F LC inh	Anthrax LF inh2	Autofluor counter	BoNT A protease	TcdB inh
Cc1ccc(C(C(=O)NC2CCCC2)N(C(=O)c2csnn2)C2CCCC2)o1 (stereo unspecified)	3.7	2.3	21439*	u	-0.9
CN(c1ccc(C(=O)NCCc2ccccc2)cc1)S(C)(=O)=O	0.4	-0.3	20035*	1.8	x
O=C(N/N=C/c1ccc(N2CCOCC2)o1)c1cccc(C(F)(F)F)c1	-2.9	-2.6	24154*	-1.0	x
COc1cc2nc(C3CCC3)n(NC(=O)c3ccco3)c(=O)c2cc1OC	-13.9	-1.6	4252	-1.1	-0.4
COCCNC(=O)C1CCCN(c2ncccn2)C1 (stereo unspecified)	-0.2	-2.2	21959*	1.9	x
CCOC(=O)CSc1nc2cc(C(=O)NCc3ccco3)ccc2c(=O)n1C1CCCCC1	0.5	-1.1	16581*	0.2	0.8
CN1CCN(C(=O)c2cccc(COc3cc(Cl)ccc3Cl)c2)CC1	-2.0	-1.4	22814*	-2.1	x
COc1ccc(NC(=O)Nc2ccc(Br)cn2)cc1OC	-12.6	-2.8	17621*	-3.8	0.9
CN1OC[C@@H]2CN(Cc3ccccc3)[C@H](c3ccc(N4CCCCC4)cc3)C[C@@H]21	-5.9	-22.2	12789	-7.1	1.2
COc1ccc(Cl)cc1NC(=O)CCc1ccccc1	-11.4	-2.2	3100	-0.8	x
Cc1noc(C)c1NC(=O)N(C)C[C@H]1Oc2ccc(NC(=O)NC3CCCCC3)cc2C(=O)N([C@@H](C)CO)C[C@@H]1C	x	x	x	x	0.7
CC(C(=O)c1ccc(Br)cc1)[n+]1cccc2ccccc21 (stereo unspecified)	u	-7.7	16961*	-4.5	-0.4
COc1ccc(C)cc1NC1=C(Cl)C(=O)N(C2CCCCC2)C1=O	-5.3	-3.0	22693*	-1.3	x
C[C@H](CO)N1C[C@H](C)[C@H](CN(C)C(=O)C2CCCCC2)OCCCC[C@H](C)Oc2ccc(NC(=O)c3ccccc3)cc2C1=O	x	x	x	x	1.6
CCCNC(=O)C[C@H]1CC[C@H]2[C@H](COc3ccc(NC(=O)c4cccc(OC)c4)cc3C(=O)N2C)O1	x	x	x	x	2.1
O=C(CCCn1c(=O)c2sccc2n(CC(=O)NCc2ccco2)c1=O)NCc1ccco1	2.7	1.6	20462*	u	x
CCN1CCN(c2oc(-c3ccccc3C)nc2S(=O)(=O)c2ccccc2)CC1	5.1	-8.1	u	1.3	10.4*
CS(=O)(=O)N(CC(=O)NC1CCCC1)Cc1ccc(Cl)cc1	-0.4	0.3	17349*	-2.7	x
Cc1nc2nc3c(cn2n1)C(=O)CCC3	-2.6	-1.6	21199*	-2.4	x
COc1ccc(CC(=O)NNC(=S)NC(=O)c2cccnc2)cc1	-8.3	-1.7	4406	-1.0	14.8*
CCc1c(C)c2ccc(OCC(=O)OC(C)C)c(C)c2oc1=O	-1.9	1.2	24390*	-1.2	x
O=C(O)c1ccccc1-c1ccccc1C(=O)NCCCO	1.4	1.6	20852*	u	x
CN1c2ccc(C3=CCCCC3)cc2[C@H]2[C@H](CCN2C(=O)C2CC2)[C@@H]1CO	x	x	x	x	-3.4
C[C@@H]1CN([C@H](C)CO)S(=O)(=O)c2ccc(-c3cccnc3)cc2O[C@H]1CN(C)C(=O)CN(C)C	x	x	x	x	0.2
CN1CCN(c2nc3c(c(=O)[nH]c(=O)n3C)n2CCCSc2ncccn2)CC1	0.2	-1.1	22784*	0.6	x
SMILES	BoNT-F LC inh	Anthrax LF inh2	Autofluor counter	BoNT A protease	TcdB inh
O=C(Nc1nc(-c2ccccc2)cs1)c1cccc([N+](=O)[O-])c1	-5.8	-3.0	20697*	-3.1	x
NC(=O)CSc1nnc(COc2ccccc2)n1C1CCCCC1	-0.9	1.3	19126*	1.5	x
C[C@H](CO)N1C[C@H](C)[C@@H](CN(C)C(=O)Nc2cc(F)ccc2F)Oc2cc(-c3cccc(F)c3)ccc2S1(=O)=O	x	x	x	x	0.7
CN1[C@@H]2c3ccc(-c4ccncc4)c(=O)n3C[C@H]1[C@H](CO)[C@H]2C(=O)Nc1nccs1	x	x	x	x	-0.6
Cc1cc2ncn(C3CC(=O)N(Cc4ccccc4)C3=O)c2cc1C (stereo unspecified)	1.9	-0.3	8036	0.2	x
CN(Cc1ccccc1)C(=O)CCS(=O)(=O)c1ccc2c(c1)oc(=O)n2C	1.0	-1.9	5147	-0.5	0.7
Cc1ccc2[nH]c(=O)c(CN(CC3CCCO3)S(=O)(=O)c3c(C)ccc4nsnc34)cc2c1 (stereo unspecified)	4.5	-6.0	19816*	u	x
COc1ccc(OCCCC(=O)Nc2cc(Cl)ccc2-n2cncn2)cc1	-131.0	-19.7	17700*	-87.4	2.3
CC(C)NC(=O)N[C@@H]1C[C@@H]2O[C@H](CO)CC[C@@H]2O[C@@H]1CCc1ccc(-c2ccc(F)cc2)cc1	x	x	x	x	1.6
COc1ccc2c3c(n(C)c2c1)[C@H](CO)N(C(=O)c1ccncc1)CC31CCN(C(C)=O)CC1	x	x	x	x	-2.5
CC(=O)Nc1cnc(-c2ccccc2O)cn1	0.8	-4.9	3498	-0.2	11.6*
CC(C)(C)OC(=O)NCCCCCc1nnc(SCC(=O)Nc2cccc(Cl)c2)o1	-3.2	0.3	16480*	0.2	x
C[C@H]1CN([C@@H](C)CO)C(=O)c2cc(NC(=O)CCN3CCOCC3)ccc2O[C@H]1CN(C)CC1CCCCC1	x	x	x	x	1.1
CCCNC(=O)C[C@H]1CC[C@@H]2[C@H](COc3ccc(NC(=O)c4ccccc4)cc3C(=O)N2C)O1	x	x	x	x	0.3
CCOC(=O)c1[nH]c(C)c(C(=O)N2CCN(c3cccc(Cl)c3)CC2)c1C	1.4	0.1	19964*	2.1	0.9
CCOC(=O)CSc1cn2c(n1)CCC2	-5.1	-2.7	24514*	-3.6	x
C[C@@H]1CN([C@@H](C)CO)C(=O)c2cc(NS(=O)(=O)c3cn(C)cn3)ccc2O[C@@H]1CN(C)S(C)(=O)=O	x	x	x	x	0.2
O=C(Nc1ccc(Cl)cc1)N[C@H]1CC[C@@H](CCNC(=O)c2ccccc2F)O[C@@H]1CO	x	x	x	x	2.3
Cc1cccc(CN(C)CCc2ccccn2)c1	-4.8	1.2	16809*	-1.5	x
C[C@@H]1CN([C@H](C)CO)C(=O)Cc2cc(NC(=O)CCN3CCOCC3)ccc2O[C@@H]1CN(C)S(=O)(=O)c1ccc(Cl)cc1	x	x	x	x	0.7
COc1c(OC(C)=O)ccc(/C=C/c2ccc3ccccc3n2)c1[N+](=O)[O-]	-5.6	0.7	23285*	-1.4	0.2
Cc1oc2ccc(OC(=O)COc3c(F)c(F)c(F)c(F)c3F)cc2c1C(=O)OC(C)C	-5.7	-0.9	2247	-0.1	0.5
CCOc1ccc(C(=O)NC2CCN(S(=O)(=O)c3ccccc3)CC2)cc1	37.5*	-0.4	2800	1.4	1.3
O=C(C[C@H]1CC[C@@H]2[C@H](COC[C@H](O)CN2C(=O)c2ccccc2)O1)NCc1cccc(F)c1	x	x	x	x	-0.9
COc1ccc(C(=O)Nn2c(C)nc3ccccc3c2=O)cc1	u	1.0	4471	-3.4	-0.3
CS(=O)(=O)n1nc(-c2ccc(Cl)cc2)nc1SCc1ccccc1	-6.2	-1.2	24875*	-3.7	x

Compound activity from PubChem BioAssay.
